For 61 compounds, inhibition results are on record in PubChem BioAssay AID624504 (Sanford-Burnham Center for Chemical Genomics, 2012).

Broadly, the inhibition is the change of the read-out against control, counted positive when it falls.

Out of some 5,000 compounds screened, about 3,900 (78%) were called active. Rule as the data show it: active = inhibition above about 22%; inactive = the rest. The set was probably picked from earlier hits. These entries were drawn from the full list.

This assay is described as follows: fluorescence retest of MPTP screen hits in isolated mitochondria, single concentration (AID 624504).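 Also: 0% = DMSO vehicle and 100% = positive control.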 To be noted: membrane potential, Rhodamine 123 fluorescence, at 10 µM, hits give high values.
`O=C(Nc1cccc(-c2cccc(Cl)c2)c1)C1CCN(C2CCC2)CC1`: the inhibition was -9.69% (inactive).
Then `CSCCC(NC(=O)c1cc([N+](=O)[O-])cc([N+](=O)[O-])c1)c1nc2ccccc2[nH]1` (stereo unspecified), with 81.7% (active); and `O=C(CSc1nc(-c2ccccc2)cs1)Nc1cccc([N+](=O)[O-])c1`, with 80.1% (active); and `CC(NC(=S)Nc1ccc(OC(F)F)cc1)c1ccc(F)cc1` (stereo unspecified), with 93.7% (active).
Then `Cc1c(NC(=S)NCc2ccc(F)cc2)cccc1[N+](=O)[O-]`, with 78.8% (active); and `O=C(COC(=O)c1ccccc1NC(=O)c1ccco1)Nc1ccc2c(c1)OC(F)(F)O2`, with 16.6% (inactive).
In the case of `Clc1ccc(-c2cc(C3CCNCC3)[nH]n2)c(Cl)c1` it was -10.4% (inactive); in that of `O=C(CSc1nc2ccc([N+](=O)[O-])cc2[nH]1)c1ccc(Cl)cc1`, 76.5% (active); in that of `CC(=O)c1c(C)[nH]c(C(=O)COC(=O)c2cccc(S(=O)(=O)N(C)c3ccccc3)c2)c1C`, 90.1% (active).
Consider `CCCCCOC(=O)NCCOC(=O)Nc1ccc(C(=O)OCC)cc1`, for which the inhibition is 72.7% (active).
In the case of `Cc1ccc(-c2nc(-c3cccnc3)sc2CC(=O)Nc2ccc(C)c(Cl)c2)cc1` it was 90.8% (active); in that of `COc1ccc(Cn2c(=O)sc3ccccc32)cc1OC`, 38.6% (active).
Then `S=C(NCc1ccc(Cl)cc1)NC1CCCCC1`, with 92.6% (active); and `CCNS(=O)(=O)c1ccc(NC(=O)Nc2cccc(C(F)(F)F)c2)cc1`, with 73.9% (active); and `O=C(CC(O)(C(F)(F)F)C(F)(F)F)Nc1ccc(Cl)c(Cl)c1`, with 84.9% (active).
Then `CCCc1[nH]nc2c1C(c1c(C)nn(-c3ccccc3)c1Cl)C(C#N)=C(N)O2` (stereo unspecified), with -3.33% (inactive); and `Cc1ccc(S(=O)(=O)Nc2ccc3ncccc3c2)cc1`, with 72.7% (active); and `S=C(Nc1ccccc1)Nc1ccc2ccccc2c1`, with 89.2% (active).
As to `O=[N+]([O-])c1ccc(NS(=O)(=O)c2ccccc2)c(Cl)c1`, the inhibition was 97.2% (active).
`Cc1[nH]n(-c2cccc(Cl)c2)c(=O)c1-c1ccc(Cl)cc1`: the inhibition is 98.6% (active).
Then `Cc1cc(NC(=O)Nc2ccc(Cl)cc2)n(-c2ccccc2)n1`, with 76.2% (active); and `CCOC(=O)c1cc2cc(-c3c(C(=O)OCC)oc4cc(O)cc(O)c4c3=O)ccc2o1`, with 47.3% (active); and `COc1ccc(/C=C2/SC(=O)N(CCCCCC(=O)Nc3ccccc3C(=O)O)C2=S)cc1`, with 46.1% (active).
Then `Fc1ccc(N2N=C(c3cccs3)CC2c2ccco2)c(F)c1` (stereo unspecified), with -15.1% (inactive); and `CCN(CC)S(=O)(=O)c1ccc(N(C)Cc2ccc(C(F)(F)F)cc2)nc1`, with 93.6% (active).
Then `CN1CCN(CCNC(=O)Nc2ccc([N+](=O)[O-])cc2)CC1`, with 75.1% (active); and `Cc1nn(C)cc1CNC(=O)Nc1ccc(Cl)cc1`, with 96.6% (active); and `Cc1cc(C(=O)CSc2nc(N)cc(=O)[nH]2)c(C)n1-c1cccc(F)c1`, with 59% (active).
Turning to `CCc1cc2c(N3CCN(c4nnc(CC)s4)CC3)ncnc2s1`, the inhibition was 41.8% (active).
Then `O=C(/C=C/c1ccc(F)cc1)Nc1cccc(S(=O)(=O)Nc2cccc(C(F)(F)F)c2)c1`, with 69.5% (active); and `CCOC(=O)c1ccc(NC(=O)Cn2cnc3cc(C)c(C)cc32)cc1`, with 88.8% (active).
Then `S=C(NCCCc1ccccc1)Nc1ccc(Br)cc1`, with 91.8% (active); and `Cc1cccc(OCCNC(=O)CSc2ccc(C(F)(F)F)cc2[N+](=O)[O-])c1`, with 81.3% (active).
In the case of `Cc1cc(C(=O)CSc2nc(N)cc(=O)[nH]2)c(C)n1Cc1ccco1` it was 46.4% (active); in that of `CC(C)S(=O)(=O)c1csc(NC(=O)Nc2ccc(Cl)cc2)c1Cl`, 90.1% (active); in that of `Cc1oc2cc([N+](=O)[O-])c(O)c([N+](=O)[O-])c2c1C(=O)c1ccc(Br)cc1`, 61.8% (active).
With `CCN1CCC(O)(/C=C/c2ccc(C)cc2)C(C(=O)/C=C/c2ccc(C)cc2)C1` (stereo unspecified), the inhibition was -14.1% (inactive).
In the case of `COc1ccc(S(=O)(=O)NCCCCOc2ccc(Cl)cc2)cc1` it was 88.4% (active); in that of `Cc1nnc(NC(=O)Nc2ccc(Cl)c(Cl)c2)s1`, 94% (active); in that of `O=C(Nc1ccc2ccccc2c1)Nc1ccc2snnc2c1`, 47.9% (active).
Regarding `COCCn1c(CN2CCC(Cc3ccccc3)CC2)nc2c1c(=O)n(C)c(=O)n2C`, the inhibition was 10.1% (inactive).
Then `CCOC(=O)c1c(NC(=O)CSc2cn(CC)c3ccccc23)sc2c1CCC2`, with -4.21% (inactive); and `O=C1CC(c2ccccc2)=NN1c1ccc([N+](=O)[O-])cc1`, with 77.6% (active).
In the case of `CC(C)CC(=O)N/C(N)=N/c1nc2ccccc2s1` it was 50% (active); in that of `CN(C)Cc1ccccc1C1(O)c2ccccc2CSc2ccccc21` (stereo unspecified), -8.88% (inactive).
In the case of `O=C(Nc1nnc(SCc2ccccc2Cl)s1)c1cccc([N+](=O)[O-])c1` it was 79.5% (active); in that of `Oc1c(Br)cccc1/C=N/Nc1c(F)c(F)c(F)c(F)c1F`, 72.3% (active).
On to `CCC(C)(C)c1ccc(Oc2ccc(NC(=O)COC(=O)C3=COCCO3)cc2)cc1`, for which the inhibition is 55.3% (active).
Then `O=[N+]([O-])c1cc(Br)c(O)c(/C=N/Nc2nc3ccccc3s2)c1`, with 65.6% (active); and `COc1ccc(CNc2ncnc3ccccc23)cc1`, with 71.8% (active); and `O=C(NNC(=O)c1csc(-c2cccnc2)n1)Nc1ccc(Cl)cc1`, with 68.5% (active).
Then `COC(=O)c1c(C)[nH]c(C(=O)/C=C/c2ccc(Cl)cc2)c1C`, with 86.5% (active); and `CCOC(=O)N1CCN(C(=O)C2CCN(c3ncnc4c3sc3cccc(F)c34)CC2)CC1`, with 94.4% (active); and `COc1cccc(CNc2nc(NCc3ccccc3OC)nc3ccsc23)c1`, with 121% (active).
Then `CCCCCCc1cc2cc(-c3nnc(-c4ccccc4)o3)c(=O)oc2cc1O`, with 1.15% (inactive); and `CC(C)(CCl)C(=O)Nc1ccc(Sc2ccc(F)cc2)cc1`, with 80.4% (active).
With `CN1CCC[C@@H]1CCO[C@](C)(c1ccccc1)c1ccc(Cl)cc1`, the inhibition was -12.2% (inactive).
In the case of `COc1cc(CNCc2ccc(OC)c3ccccc23)cc(OC)c1OC` it was 75.8% (active); in that of `O=C(NCCCN1CCN(c2ccc(F)cc2)CC1)Nc1ccc([N+](=O)[O-])cc1`, 89.6% (active).
Then `O=C(Nc1ccc(Cl)cc1)Nc1nnc(/C=C/c2ccccc2)s1`, with 67% (active); and `O=c1c(-c2ccc3c(c2)OCCO3)c(C(F)(F)F)oc2cc(O)cc(O)c12`, with 80.7% (active).
